Compound activity as filed in PubChem BioAssay.
ELG1 genotox – genotoxicity induction in ELG1-luciferase HEK293T cells; actives 1.3% (n = 330,000); AID 504466; HEK293T ELG1-luciferase reporter, luminescence, 16 h; Potency, µM (top dose mostly 46 µM), for inactives: at the top dose activity change, positive = activation, actives largely listed as activators; note: % of control where 0% means no effect; nearly all actives have a fitted effect of over 60% in size
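HEK293T cells expressing luciferase-tagged ELG1 were exposed to compound or DMSO vehicle for 16 hr at 37 °C and 5% CO2. Luciferase activity was then measured with ONE-Glo after 30 min at room temperature.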
SMN2 splice up – increases expression of the SMN2 splice variant; Potency, µM (doses to about 46.1 µM), for inactives: top-dose activity change, positive = activation, usual class: activators; actives 2.8% (n = 210,000); HEK293 SMN2-luciferase splicing reporter, luminescence, 30-36 h; note: % of control where 0% means no effect; nearly all actives have a fitted effect of over 55% in size
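HEK293 cells carry an SMN2 […]–luciferase reporter in which exon 7 inclusion puts luciferase in frame. Cells were plated 10-12 h before compound addition, then incubated 30-36 h at 37C. ONE-Glo luminescence was read; sodium butyrate at 4.5 mM final served as control.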
Rab9 promoter act – activators of Rab9 promoter. Huh7 Rab9 promoter-luciferase reporter, luminescence, 24 h. Potency, µM (top dose mostly 9.22 µM), inactives show at the top dose activation, negative = inhibition, usual class: activators. actives 2.8% (n = 320,000). AID 485297; note: % of control where 0% means no effect; nearly all actives have a fitted effect of over 60% in size
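Quantitative HTS format; Huh7 Rab9-luciferase reporter cells (1500/well) receive compound 2 h post-plating, incubate 24 h at 37 °C, then get luciferase reagent for 10 min before luminescence reading.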
NPC1 promoter act – activates the NPC1 promoter | actives 2.4% (n = 320,000) | Potency, µM (top dose mostly 9.22 µM), for inactives: at the highest dose activation, actives largely listed as activators | Huh7 NPC1 promoter luciferase reporter, 24 h | AID 485313; note: % of control where 0% means no effect; nearly all actives have a fitted effect of over 60% in size
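Readout is luciferase luminescence, reflecting NPC1 promoter activation in stably transfected Huh7 cells after 24 h compound exposure at 37 °C in reduced-serum medium with 10% FBS.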
p53 reactivator – mutant p53 re-activation in reporter cells; actives 0.063% (n = 320,000); H1299 p53-A138V BP100-luciferase reporter, luminescence, 24 h; Potency, µM (top dose mostly 92.2 µM), for the others: at the highest dose activity change, positive = activation, hits mostly activators; note: % of control where 0% means no effect; nearly all actives have a fitted effect of over 45% in size
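p53-null H1299 cells stably carrying temperature-sensitive p53-A138V and a BP100-luciferase reporter were pinned with compounds (4-point, 1:5 series) and held 24 hrs at 37 deg C. Luminescence was read 10 min after detection reagent.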
FLuc counter – counter-screen for miR-21 project: firefly luciferase inhibitors or activators; purified FLuc, Km substrates, luminescence inhibition; actives 6.9% (n = 360,000); P08659; Potency, µM (doses to about 57.5 µM), for the others: at the top dose activity change, negative = inhibition, usual class: inhibitors; AID 588342;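 note: plate controls were vehicle for no effect and reference inhibitor for full effect; nearly all actives have a fitted effect of over 55% in size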
Target sequence (P08659 whole entry, looked up): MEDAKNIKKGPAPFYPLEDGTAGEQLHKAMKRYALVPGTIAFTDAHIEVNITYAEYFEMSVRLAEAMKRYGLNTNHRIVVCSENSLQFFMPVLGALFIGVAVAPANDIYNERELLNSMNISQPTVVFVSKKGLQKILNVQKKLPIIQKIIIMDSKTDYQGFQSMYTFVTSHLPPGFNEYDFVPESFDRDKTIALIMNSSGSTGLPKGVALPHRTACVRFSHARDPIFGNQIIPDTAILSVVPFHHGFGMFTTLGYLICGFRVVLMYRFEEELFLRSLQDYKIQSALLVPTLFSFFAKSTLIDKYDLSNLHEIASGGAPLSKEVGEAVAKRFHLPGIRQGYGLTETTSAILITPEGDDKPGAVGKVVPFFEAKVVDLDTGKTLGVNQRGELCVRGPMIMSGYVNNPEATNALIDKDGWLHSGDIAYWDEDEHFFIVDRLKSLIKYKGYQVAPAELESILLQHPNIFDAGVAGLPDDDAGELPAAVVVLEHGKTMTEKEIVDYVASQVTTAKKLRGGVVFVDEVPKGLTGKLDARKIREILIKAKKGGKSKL
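Purified P. pyralis luciferase, 10 nM final, with Km-level 10 uM D-luciferin and 10 uM ATP in 50 mM Tris acetate pH 7.5, 10 mM Mg acetate, 0.01% Tween-20, 0.05% BSA; 6-point qHTS titration about 60 µM downward; luminescence read.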
* hit, by the source's call; ? = inconclusive; / = no result given; [ ] = dose if it differs, or a comment. Sampled rows, rich in hits. Any-hit rate of the full collection: about 7.3%. Calls come from the whole dose curve; as a rule, active = well fitted curve in the direction sought with a large enough effect; inconclusive = small, poorly fitted or top-dose-only effect, or another doubt; inactive = no such curve, though single readings can be large; an effect the other way counts as inactive or inconclusive. Potency is the fitted concentration of half-maximal effect.

SMILES	ELG1 genotox	SMN2 splice up	Rab9 promoter act	NPC1 promoter act	p53 reactivator	FLuc counter
C=C(C(C)=O)C(O)c1cccc(OC)c1 (stereo unspecified)	/	5%	/	/	/	/
COc1cccc(C(=O)Nc2nc3ccccc3s2)c1	4.1µM*	/	2µM*	3.5µM*	-11%	2.1µM*
COc1ccc(C(=O)Nc2cc(C)on2)c(OC)c1	?	/	3.2µM*	3.2µM*	/	11µM*
Cn1cc(C=C2C(=O)OC3(CCCCC3)OC2=O)c2ccccc21	-2%	/	-1%	3%	0%	-13%
CN(C(=O)CSc1nnc2[nH]c(=O)cc(-c3ccccc3)n12)c1ccccc1	/	/	/	/	/	19µM*
Cc1ccc(C(=O)Nc2nc3ccc(S(C)(=O)=O)cc3s2)cc1C	10%	/	12%	14%	14%	-1%
CCOc1ccc(CNC(=O)C2CCN(S(=O)(=O)c3cn(C)cn3)CC2)cc1	/	/	/	/	/	0%
O=C(Nc1cccc(-c2cn3cccnc3n2)c1)c1ccco1	-3%	4%	0%	2%	7%	?
O=C(CSCc1ccccc1)N1CCN(c2cccc(C(F)(F)F)c2)CC1	-2%	-33%	1%	-4%	5%	-4%
Cc1nc2ccccc2c2oc(C(=O)Nc3ccc4c(c3)OCCO4)cc12	-3%	-13%	-1%	12%	4%	15µM*
CCc1nnc(NC(=O)c2ccc3ncsc3c2)s1	?	/	?	?	9%	24µM*
O=C(/C=C/c1ccc2c(c1)OCCO2)c1ccccc1	?	/	1µM*	2.8µM*	?	0.48µM*
O=C(NCc1ccc(F)cc1)c1c2c(nc3ccccc13)CCC2	14%	5%	?	?	1%	13µM*
CN(C)c1ccc(/C=C/c2ccc3ccccc3n2)cc1	?	/	?	-18%	-12%	0.067µM*
CCCS(=O)(=O)Nc1cccc(-c2cn3ccc(C)cc3n2)c1	/	13µM*	/	/	/	12µM*
CCc1ccccc1NC(=O)CN1C(=O)CCSc2ccc(S(=O)(=O)N3CCCC3)cc21	/	/	/	/	/	-5%
c1ccc(CSc2nc3ncncc3[nH]2)cc1	4%	/	20%	8%	3%	17µM*
CCCSc1ncc(Cl)c(C(=O)Nc2c(C(=O)Nc3ccc(C)cc3)oc3ccccc23)n1	/	8%	/	/	/	0%
O=C(CSc1ccc(-c2cccc([N+](=O)[O-])c2)nn1)N1CCCCC1	1%	-1%	4%	-1%	10%	-2%
O=C(c1ccccc1)c1coc2ccc(O)c(Cl)c12	?	12%	14%	13%	?	?
Cc1cccc(N=Nc2c(C)nn(-c3ccccc3)c2N)c1C	?	?	?	24%	21%	13µM*
CCOC(=O)c1ccc(OS(=O)(=O)c2ccccc2)c(OC)c1	?	11µM*	2.8µM*	2.8µM*	?	7.6µM*
Nc1nc(N)c(N=O)c(OCC2CCCCC2)n1	18µM*	/	-15%[46.1 µM]	0%[46.1 µM]	/	?
COc1cc(O)c2c(=O)c3c(OC)c(O)ccc3oc2c1	?	/	8%	2%	?	19µM*
COc1ccc(NC(=O)CSc2nnc(NC(=O)c3ccco3)s2)cc1	17%	?	16%	14%	4%	15µM*
SMILES	ELG1 genotox	SMN2 splice up	Rab9 promoter act	NPC1 promoter act	p53 reactivator	FLuc counter
CCOC(=O)c1ccn(-c2nc(-c3cccc(OC)c3)cc(C(F)(F)F)n2)n1	/	2%	/	/	/	-6%
O=C(/C=C/c1c[nH]c2ccccc12)c1ccccc1	16µM*	10µM*	3.5µM*	3.2µM*	?	5.4µM*
COc1cc(C=O)ccc1OCCCOc1ccccc1C(=O)O	-3%	14%	?	?	-13%	1.9µM*
Cc1cccc(N/N=C2/COC(C)(C)CC2=O)c1	?	18µM*	3.2µM*	3.2µM*	?	8.5µM*
CCOC(=O)c1cccc(NC(=O)Nc2ccc(OCC)cc2)c1	-17%	10µM*	2.8µM*	1.8µM*	-10%	2.7µM*
Cc1ccc(Cl)cc1N1CCN(C(=O)c2ccc(C)c(-n3c(C)nc4cccnc43)c2)CC1	/	/	/	/	/	-8%
CCCS(=O)(=O)N1CCCC(c2nc(-c3ccc(OC)cc3)no2)C1 (stereo unspecified)	1%	-26%	-3%	-2%	-4%	?
CN(C(=O)COC(=O)c1ccc(Cl)s1)C1(C#N)CCCCC1	1%	/	1%	-7%	22%	19µM*
COCCNC(=O)CN(Cc1ccccc1)C(=O)CCC(=O)Nc1nccs1	-6%	/	-5%	1%	4%	2%
CCn1c(SCC(=O)Nc2ccc(C(C)=O)cc2)nc2nc3c(cc2c1=O)CCCC3	?	-76%	21%	12%	?	?
Cc1cc(C)cc(C(=O)Nc2c(C(=O)Nc3ccccc3F)oc3ccccc23)c1	/	?	/	/	/	-1%
CC(=O)N(/N=C1\Sc2ccccc2C1=O)c1ccccc1	?	14µM*	23%	23%	12%	?
CCc1ccc(/C=C2\SC(=S)N(CCCC(=O)Nc3ccccc3C(=O)O)C2=O)cc1	-1%	/	-15%	-2%	-8%	?
COc1ccc2nc(NC(=O)c3ccc(F)cc3)sc2c1	?	/	1.4µM*	2.5µM*	?	0.85µM*
C/C(=N/NC(=O)c1ccccn1)c1ccco1	17%	?	0.5µM*	0.89µM*	2%	5.4µM*
Cc1ccc(C(=O)Nc2ccccc2C(=O)NCC2CCCO2)cc1 (stereo unspecified)	-2%	/	9%	-14%	-3%	15µM*
COc1ccc(Cn2ccc3nc(C)c(C(=O)N4CCN(c5ccccc5OC)CC4)cc3c2=O)cc1	/	/	/	/	/	0%
COc1ccc(C2=NN(C(=O)CCC(=O)O)C(c3ccc(OC)cc3)C2)cc1 (stereo unspecified)	-1%	/	-4%	-20%	-4%	-6%
CCOc1ccc(NC(=O)CSc2nnc(Cc3csc(C)n3)o2)cc1	-1%	/	0%	-9%	15%	2%
